Measured values published in PubChem BioAssay AID1540 (National Center for Advancing Translational Sciences (NCATS), 2009).
Where “and” joins values, the source holds several entries; their conditions need not be identical. Equal values may be shown once. Results filed as inconclusive are left out. Calls of active or inactive are those of the source. The call rests on the fitted dose curve; in most records, active means well fitted activation curve with a large enough effect; inconclusive means small, poorly fitted or top-dose-only effect, or effect the other way; inactive means flat fitted curve, though single readings scatter.

Target: Pyruvate kinase PKM (Homo sapiens) (UniProt P14618)
Sequence (P14618 whole entry, looked up, canonical isoform): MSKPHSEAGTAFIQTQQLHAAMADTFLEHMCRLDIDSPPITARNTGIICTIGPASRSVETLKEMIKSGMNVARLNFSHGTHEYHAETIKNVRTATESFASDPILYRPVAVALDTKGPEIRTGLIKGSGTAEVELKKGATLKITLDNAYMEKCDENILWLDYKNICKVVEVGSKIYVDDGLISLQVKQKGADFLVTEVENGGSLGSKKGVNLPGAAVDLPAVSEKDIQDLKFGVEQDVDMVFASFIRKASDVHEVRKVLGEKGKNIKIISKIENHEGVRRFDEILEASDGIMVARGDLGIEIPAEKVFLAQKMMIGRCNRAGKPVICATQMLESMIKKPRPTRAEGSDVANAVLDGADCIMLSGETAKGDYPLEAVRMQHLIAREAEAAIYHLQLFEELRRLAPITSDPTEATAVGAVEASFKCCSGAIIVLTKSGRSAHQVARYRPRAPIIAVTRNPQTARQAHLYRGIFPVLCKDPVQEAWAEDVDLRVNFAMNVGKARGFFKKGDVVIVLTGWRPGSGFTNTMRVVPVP
Experiment: Secondary assay for Activators of Human Pyruvate Kinase M2 isoform
Settings: purified hPK-M2, LDH-coupled NADH fluorescence kinetic; series mostly up to 57.5 µM; activation: at the top concentration
From the text: Confirmatory assay NIH Chemical Genomics Center [NCGC] Matthew G. Vander Heiden, M.D., Ph.D. [Harvard Medical School, 77 Avenue Louis Pasteur, Boston, MA 02115] NCGC Assay Overview: Human pyruvate kinase muscle 2 (hPK-M2)enzyme was supplied as a highly purified (>95% pure) preparation from Harvard Medical School and a secondary assay was used to evaluate compounds. This assay couples the formation of pyruvate from hPK-M2 using lactate dehydrogenase (LDH) and NADH. The depletion of NADH is followed in a fluorescent-based kinetic assay that follows the formation of pyruvate to lactate, as catalyzed LDH (described by Hannaert et al., 2002)1 Pyruvate kinase substrates, PEP and ADP, were present in the assay at 0.1 mM and 4 mM respectively. In this kinetic assay initial rates were determined by following the fluorescence of NADH depletion.
NCGC Assay Protocol Summary: Three uL of substrate mix (final concentration, 50 mM Tris-Cl pH 8.0, 200 mM KCl, 15 mM MgCl2, 0.1 mM PEP, 4.0 mM ADP, and 0.2 mM NADH) was dispensed into black-solid 1536 well plates. 23 nL of compounds were delivered by a pin tool and 1 uL of enzyme mix (final concentrations, 10 nM hPK-M2 and 1 uM of LDH) was added. Plates were immediately placed in ViewLux (Perkin Elmer) and NADH fluorescence was determined at 30 second exposure intervals for between 3 and 6 minutes. Data were normalized to the uninhibited and EC100 activation using known activators such as fructose-bis-phosphate.

Potency, active:
Cc1cc2c(s1)c1cnn(Cc3ccccc3Cl)c(=O)c1n2C 562 nM, COc1cc(F)c(S(=O)(=O)N2CCN(S(=O)(=O)c3ccc(N)cc3)CC2)c(F)c1 183 nM, O=S(=O)(c1ccc2c(c1)OCCO2)N1CCN(S(=O)(=O)c2cccc[n+]2[O-])CC1 4470 nM, Cc1cc2c(s1)c1cnn(Cc3ccc(C)c(F)c3F)c(=O)c1n2C 141 nM, Cc1cc2c(s1)c1cnn(Cc3ccc(C(C)C)cc3)c(=O)c1n2C 4470 nM, COc1cc(F)c(S(=O)(=O)N2CCCN(S(=O)(=O)c3ccc(NC(C)=O)cc3)CC2)c(F)c1 6510 nM, O=S(=O)(c1ccc2c(c1)OCCO2)N1CCN(S(=O)(=O)c2ccccn2)CC1 2820 nM, Nc1ccc(S(=O)(=O)N2CCN(S(=O)(=O)c3ccc4c(c3)OCCO4)CC2)cc1 163 nM, COc1cc(F)c(S(=O)(=O)N2CCCN(S(=O)(=O)c3cccc(N)c3)CC2)c(F)c1 146 nM and 1.16 µM, Cc1cc2c(s1)c1cnn(Cc3ccc(F)c(F)c3F)c(=O)c1n2C 1260 nM, COc1cc2c(s1)c1cnn(Cc3ccccc3F)c(=O)c1n2C 158 nM, Cc1cc2c(s1)c1cnn(Cc3c(F)cccc3Cl)c(=O)c1n2C 158 nM, Cc1ccc(Cn2ncc3c4sc(C)cc4n(C)c3c2=O)c(C)c1 1780 nM, Cc1cc2c(s1)c1cnn(Cc3ccc(Cl)cc3)c(=O)c1n2C 1120 nM, Cc1cc2c(s1)c1cnn(Cc3c(F)c(F)cc(F)c3F)c(=O)c1n2C 398 nM, CCc1cc2c(s1)c1cnn(Cc3ccccc3F)c(=O)c1n2C 631 nM, COc1cccc(Cn2ncc3c4sc(B(O)O)cc4n(C)c3c2=O)c1 17800 nM, COc1ccc(Cn2ncc3c4sc(C)cc4n(C)c3c2=O)cc1F 1120 nM, COc1cc(F)c(S(=O)(=O)N2CCCN(S(=O)(=O)c3ccc4c(c3)OCCO4)CC2)c(F)c1 58 nM, Cn1c2cc(Br)sc2c2cnn(Cc3c(F)cccc3Cl)c(=O)c21 794 nM, COc1cc(F)c(S(=O)(=O)N2CCN(S(=O)(=O)c3cccs3)CC2)c(F)c1 51.7 nM, Cc1cc2c(s1)c1cnn(Cc3cc(C(F)(F)F)cc(Cl)c3F)c(=O)c1n2C 562 nM, C[C@H]1CN(S(=O)(=O)c2ccc3c(c2)OCCO3)CCN1S(=O)(=O)c1c(F)cccc1F 5010 nM, O=S(=O)(c1ccc2c(c1)OCCO2)N1CCN(S(=O)(=O)c2ccc(F)cc2F)CC1 501 nM, Cc1cc2c(s1)c1cnn(Cc3ccc(F)cc3F)c(=O)c1n2C 178 nM, O=S(=O)(c1ccc(Cl)cc1)N1CCN(S(=O)(=O)c2ccc3c(c2)OCCO3)CC1 1120 nM, CC(=O)Nc1cccc(S(=O)(=O)N2CCCN(S(=O)(=O)c3ccc4c(c3)OCCO4)CC2)c1 819 nM, O=C(O)Cc1cc(F)c(S(=O)(=O)N2CCN(S(=O)(=O)c3ccc4c(c3)OCCO4)CC2)cc1F 14100 nM, Cc1cc2c(s1)c1cnn(Cc3cccc(F)c3)c(=O)c1n2C 1260 nM, Cn1c2cc(S(C)=O)sc2c2cnn(Cc3ccccc3F)c(=O)c21 (stereo not given) 398 nM, COC(=O)c1cc(F)c(S(=O)(=O)N2CCN(S(=O)(=O)c3ccc4c(c3)OCCO4)CC2)cc1F 355 nM, Cc1cc2c(s1)c1cnn(Cc3ccccc3)c(=O)c1n2C 199 nM, O=S(=O)(c1ccc2c(c1)OCCO2)N1CCCN(S(=O)(=O)c2c(F)cccc2F)CC1 891 nM, Cc1cc2c(s1)c1cnn(Cc3cccc(F)c3F)c(=O)c1n2C 501 nM, O=S(=O)(c1cccc(F)c1)N1CCN(S(=O)(=O)c2ccc3c(c2)OCCO3)CC1 1000 nM, COc1cc(F)c(S(=O)(=O)N2CCCN(S(=O)(=O)c3ccc(N)cc3)CC2)c(F)c1 1300 nM

activation, inactive:
O=S(=O)(NCCNS(=O)(=O)c1c(F)cccc1F)c1ccc2c(c1)OCCO2 25.3%, Nc1cc(S(=O)(=O)N2CCN(S(=O)(=O)c3ccc4c(c3)OCCO4)CC2)ccn1 8.04%, CNc1cccc(S(=O)(=O)N2CCN(S(=O)(=O)c3ccc4c(c3)OCCO4)CC2)c1 17.9%, Cc1ccc(C)c(OC2=NS(=O)(=O)c3ccccc32)c1 -6.5%
